About 7,900 targets were measured; listed, in parts, are those with a hit and a random draw of the rest. About 0.6% of all pairs of compound and target were hits.
The targets below were run with CC1=NC(=CC=C1)C2=C(N=C(N2)C(C)(C)C)C3=CC4=NC=CN=C4C=C3 (assay: log2 fold change, soluble protein after heating vs DMSO (PISA); higher = thermal stabilisation; K562 cells, 10 uM, 30 min; active = over 0.2 and 3.5 SD of the protein, either way, in both replicates (recomputed)).
How it was run: (§1)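 K562 cells at 2×10^6 cells/mL were exposed to 10 μM compound for 30 min, then aliquots were heated for 3 min across 48°C-58°C, pooled, and extracted in PBS containing 0.5% NP-40 at 4°C. The supernatant after 21,000xg for 90 min was taken as soluble protein and measured by TMTpro 16plex LC-MS/MS with channel sums equalised. Thermal stability is reported relative to control samples, with values from duplicates. Fold changes are given on a log2 scale.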
UniProt Q99758, sequence (Q99758 whole entry, looked up): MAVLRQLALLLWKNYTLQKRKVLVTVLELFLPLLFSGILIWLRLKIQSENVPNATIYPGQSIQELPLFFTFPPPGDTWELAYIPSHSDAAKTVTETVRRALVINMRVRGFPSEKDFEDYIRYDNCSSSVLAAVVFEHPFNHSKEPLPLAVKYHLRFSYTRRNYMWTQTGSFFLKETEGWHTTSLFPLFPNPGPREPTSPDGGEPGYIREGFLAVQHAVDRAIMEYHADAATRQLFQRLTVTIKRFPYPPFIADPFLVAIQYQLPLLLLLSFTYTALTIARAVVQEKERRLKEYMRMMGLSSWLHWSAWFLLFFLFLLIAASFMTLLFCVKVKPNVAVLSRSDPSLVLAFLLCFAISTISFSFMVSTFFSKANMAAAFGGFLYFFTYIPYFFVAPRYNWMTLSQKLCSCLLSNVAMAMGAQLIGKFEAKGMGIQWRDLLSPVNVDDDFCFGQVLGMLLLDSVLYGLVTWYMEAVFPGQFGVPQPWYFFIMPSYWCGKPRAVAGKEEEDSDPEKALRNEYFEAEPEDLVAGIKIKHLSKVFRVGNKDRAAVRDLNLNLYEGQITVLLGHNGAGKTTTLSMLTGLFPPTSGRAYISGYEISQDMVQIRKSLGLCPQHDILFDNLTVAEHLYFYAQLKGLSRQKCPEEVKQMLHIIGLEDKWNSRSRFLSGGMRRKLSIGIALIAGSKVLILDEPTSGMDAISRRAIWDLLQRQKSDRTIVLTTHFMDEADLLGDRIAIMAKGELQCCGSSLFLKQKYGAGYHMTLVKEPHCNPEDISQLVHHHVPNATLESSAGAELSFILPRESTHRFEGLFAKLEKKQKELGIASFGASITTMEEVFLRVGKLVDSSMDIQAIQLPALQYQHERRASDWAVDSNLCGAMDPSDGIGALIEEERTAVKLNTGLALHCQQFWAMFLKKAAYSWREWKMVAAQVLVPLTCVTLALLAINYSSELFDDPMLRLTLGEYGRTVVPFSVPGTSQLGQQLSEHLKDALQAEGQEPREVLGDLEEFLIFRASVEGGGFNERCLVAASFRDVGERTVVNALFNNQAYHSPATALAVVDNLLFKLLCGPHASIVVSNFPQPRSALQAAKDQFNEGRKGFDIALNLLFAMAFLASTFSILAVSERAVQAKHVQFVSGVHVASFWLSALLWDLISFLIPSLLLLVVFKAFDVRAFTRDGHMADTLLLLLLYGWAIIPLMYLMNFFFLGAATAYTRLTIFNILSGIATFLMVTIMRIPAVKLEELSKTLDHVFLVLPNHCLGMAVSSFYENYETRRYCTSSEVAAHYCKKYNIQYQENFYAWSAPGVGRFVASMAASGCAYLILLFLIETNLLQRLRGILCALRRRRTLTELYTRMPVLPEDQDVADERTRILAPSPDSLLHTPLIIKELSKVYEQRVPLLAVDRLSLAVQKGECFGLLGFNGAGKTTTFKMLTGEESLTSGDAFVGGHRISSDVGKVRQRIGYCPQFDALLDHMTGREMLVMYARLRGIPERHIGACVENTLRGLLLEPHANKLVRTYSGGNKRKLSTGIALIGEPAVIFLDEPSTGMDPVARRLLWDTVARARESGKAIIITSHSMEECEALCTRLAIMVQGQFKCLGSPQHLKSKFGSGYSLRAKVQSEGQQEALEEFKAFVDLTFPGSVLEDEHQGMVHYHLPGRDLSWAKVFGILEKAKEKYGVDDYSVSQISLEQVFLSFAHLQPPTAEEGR
UniProt P54922, sequence (P54922 whole entry, looked up): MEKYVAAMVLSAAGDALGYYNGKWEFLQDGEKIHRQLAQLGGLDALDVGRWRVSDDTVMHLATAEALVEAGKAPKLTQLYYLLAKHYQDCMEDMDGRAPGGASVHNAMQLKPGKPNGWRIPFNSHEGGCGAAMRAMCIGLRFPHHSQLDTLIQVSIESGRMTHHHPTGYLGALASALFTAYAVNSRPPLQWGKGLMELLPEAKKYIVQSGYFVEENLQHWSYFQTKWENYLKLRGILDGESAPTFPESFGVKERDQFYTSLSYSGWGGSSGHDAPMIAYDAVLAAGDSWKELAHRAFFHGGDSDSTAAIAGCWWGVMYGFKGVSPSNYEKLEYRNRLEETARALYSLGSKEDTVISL
UniProt Q9HC16, sequence (Q9HC16 whole entry, looked up): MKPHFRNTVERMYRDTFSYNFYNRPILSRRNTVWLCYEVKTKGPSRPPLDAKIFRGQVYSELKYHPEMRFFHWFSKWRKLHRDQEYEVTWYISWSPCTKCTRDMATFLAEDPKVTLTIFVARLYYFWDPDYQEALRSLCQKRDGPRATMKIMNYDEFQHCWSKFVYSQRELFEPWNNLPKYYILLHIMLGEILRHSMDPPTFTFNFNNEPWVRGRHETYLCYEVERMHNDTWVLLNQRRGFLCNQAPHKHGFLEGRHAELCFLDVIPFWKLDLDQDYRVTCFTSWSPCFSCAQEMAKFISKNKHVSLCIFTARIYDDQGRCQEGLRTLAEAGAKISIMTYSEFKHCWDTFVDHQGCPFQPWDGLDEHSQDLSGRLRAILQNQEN
UniProt Q8WV93, sequence (Q8WV93 whole entry, looked up): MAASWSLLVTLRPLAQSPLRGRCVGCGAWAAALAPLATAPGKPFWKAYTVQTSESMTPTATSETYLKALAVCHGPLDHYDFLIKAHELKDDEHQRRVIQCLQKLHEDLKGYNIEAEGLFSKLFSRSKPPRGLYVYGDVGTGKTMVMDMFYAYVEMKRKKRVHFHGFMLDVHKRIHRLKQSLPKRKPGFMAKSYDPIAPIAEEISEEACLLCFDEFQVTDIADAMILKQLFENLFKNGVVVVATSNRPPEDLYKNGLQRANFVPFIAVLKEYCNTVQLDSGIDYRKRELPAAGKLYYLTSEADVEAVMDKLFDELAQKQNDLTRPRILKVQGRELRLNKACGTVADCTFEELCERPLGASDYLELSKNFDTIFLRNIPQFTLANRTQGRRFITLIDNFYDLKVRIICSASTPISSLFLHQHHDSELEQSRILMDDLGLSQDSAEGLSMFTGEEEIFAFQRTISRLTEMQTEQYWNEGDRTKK
UniProt P08758, sequence (P08758 whole entry, looked up): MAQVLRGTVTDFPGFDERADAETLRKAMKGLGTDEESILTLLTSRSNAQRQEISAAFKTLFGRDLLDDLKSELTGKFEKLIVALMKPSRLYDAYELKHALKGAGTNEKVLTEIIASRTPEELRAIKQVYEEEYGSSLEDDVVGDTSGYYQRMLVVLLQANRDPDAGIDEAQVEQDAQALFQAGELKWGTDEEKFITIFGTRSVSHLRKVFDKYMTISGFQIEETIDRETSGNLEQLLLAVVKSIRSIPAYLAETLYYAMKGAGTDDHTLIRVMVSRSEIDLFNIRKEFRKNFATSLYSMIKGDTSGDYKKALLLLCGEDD
UniProt Q8N6H7, sequence (Q8N6H7 whole entry, looked up): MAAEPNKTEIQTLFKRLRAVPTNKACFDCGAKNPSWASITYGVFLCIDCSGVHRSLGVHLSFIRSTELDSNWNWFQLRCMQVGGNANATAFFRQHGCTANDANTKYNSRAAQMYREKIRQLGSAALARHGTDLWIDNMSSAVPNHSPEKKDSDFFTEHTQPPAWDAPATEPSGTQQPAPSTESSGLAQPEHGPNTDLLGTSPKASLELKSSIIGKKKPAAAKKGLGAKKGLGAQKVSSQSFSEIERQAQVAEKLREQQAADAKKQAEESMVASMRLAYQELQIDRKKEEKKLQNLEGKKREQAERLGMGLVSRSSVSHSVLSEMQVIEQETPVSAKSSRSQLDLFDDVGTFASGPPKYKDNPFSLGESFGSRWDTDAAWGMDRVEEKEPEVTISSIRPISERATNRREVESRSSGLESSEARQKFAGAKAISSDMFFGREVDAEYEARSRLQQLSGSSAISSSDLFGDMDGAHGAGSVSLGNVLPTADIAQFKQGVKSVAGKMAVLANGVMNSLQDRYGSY
UniProt Q13444, sequence (Q13444 whole entry, looked up): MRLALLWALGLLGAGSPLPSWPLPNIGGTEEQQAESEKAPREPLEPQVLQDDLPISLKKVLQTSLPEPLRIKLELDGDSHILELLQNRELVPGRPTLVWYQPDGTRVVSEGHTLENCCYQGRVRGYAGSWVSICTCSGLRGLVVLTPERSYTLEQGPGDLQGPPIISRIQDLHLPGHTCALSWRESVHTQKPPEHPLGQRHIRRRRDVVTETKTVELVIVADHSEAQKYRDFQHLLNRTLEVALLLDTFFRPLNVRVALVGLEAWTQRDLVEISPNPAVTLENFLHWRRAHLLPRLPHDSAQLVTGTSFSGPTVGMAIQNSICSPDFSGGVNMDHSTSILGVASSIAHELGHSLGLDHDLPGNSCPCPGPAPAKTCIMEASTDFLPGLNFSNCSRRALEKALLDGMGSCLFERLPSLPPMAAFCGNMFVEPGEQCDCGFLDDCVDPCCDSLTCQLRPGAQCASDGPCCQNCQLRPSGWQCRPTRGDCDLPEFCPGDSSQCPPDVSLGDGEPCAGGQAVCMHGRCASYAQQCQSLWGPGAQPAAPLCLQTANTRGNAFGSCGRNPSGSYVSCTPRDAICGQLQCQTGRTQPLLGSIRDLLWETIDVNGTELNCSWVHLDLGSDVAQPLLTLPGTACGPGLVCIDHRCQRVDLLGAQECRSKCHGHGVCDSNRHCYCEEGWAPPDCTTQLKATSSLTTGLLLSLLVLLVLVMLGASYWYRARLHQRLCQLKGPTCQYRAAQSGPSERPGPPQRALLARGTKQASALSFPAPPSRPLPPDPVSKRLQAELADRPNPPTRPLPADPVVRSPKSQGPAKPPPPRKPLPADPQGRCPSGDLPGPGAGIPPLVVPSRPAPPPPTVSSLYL
UniProt Q96GS6, sequence (Q96GS6 whole entry, looked up): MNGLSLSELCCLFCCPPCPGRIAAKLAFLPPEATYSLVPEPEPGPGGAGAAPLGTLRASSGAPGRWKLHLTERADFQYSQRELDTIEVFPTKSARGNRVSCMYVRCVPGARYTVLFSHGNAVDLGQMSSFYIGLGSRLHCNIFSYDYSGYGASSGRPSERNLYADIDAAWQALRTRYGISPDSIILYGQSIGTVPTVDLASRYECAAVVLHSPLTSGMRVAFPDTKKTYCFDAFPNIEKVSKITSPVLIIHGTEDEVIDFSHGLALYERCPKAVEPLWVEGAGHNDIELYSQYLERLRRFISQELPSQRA
In the case of ABHD17A isoform 2 (UniProt Q96GS6), the log2 fold change is reported as -0.068 (inactive). For AASDH (UniProt Q4L235), the log2 fold change was -0.056 (inactive). ARFGAP2 (UniProt Q8N6H7) was tested, and the log2 fold change was -0.04 (inactive). With AMD1 (UniProt P17707) the log2 fold change was 0.078 (inactive). With ADPRH (UniProt P54922) the log2 fold change was -0.134 (inactive). In the case of BDH2 (UniProt Q9BUT1), the log2 fold change is reported as 0.016 (inactive). With ANXA5 (UniProt P08758) the log2 fold change was 0.068 (inactive). In the case of BYSL (UniProt Q13895), the log2 fold change is reported as 0.016 (inactive). For BRIP1 (UniProt Q9BX63), the log2 fold change was -0.03 (inactive). ADAM15 (UniProt Q13444) was tested, and the log2 fold change was -0.14 (inactive). ABCA3 (UniProt Q99758) was tested, and the log2 fold change was -0.035 (inactive). With AFG1L (UniProt Q8WV93) the log2 fold change was 0.015 (inactive). In the case of BRD8 isoform 2 (UniProt Q9H0E9), the log2 fold change is reported as -0.023 (inactive). In the case of APOBEC3G (UniProt Q9HC16), the log2 fold change is reported as -0.014 (inactive). With ATF7 isoform 6 (UniProt P17544) the log2 fold change was -0.085 (inactive). In the case of AIFM2 (UniProt Q9BRQ8), the log2 fold change is reported as -0.017 (inactive). In the case of ASB6 (UniProt Q9NWX5), the log2 fold change is reported as -0.175 (inactive). For APAF1 (UniProt O14727), the log2 fold change was -0.125 (inactive). For ABITRAM (UniProt Q9NX38), the log2 fold change was 0.027 (inactive). ALKBH4 (UniProt Q9NXW9) was tested, and the log2 fold change was 0.019 (inactive). In the case of BRD3 (UniProt Q15059), the log2 fold change is reported as -0.003 (inactive). For ADD3 isoform 2 (UniProt Q9UEY8), the log2 fold change was -0.017 (inactive). ALDH6A1 (UniProt Q02252) was tested, and the log2 fold change was 0.044 (inactive). With APOH (UniProt P02749) the log2 fold change was 0.192 (inactive). In the case of AGAP3 isoform 4 (UniProt Q96P47), the log2 fold change is reported as -0.081 (inactive). For ANK2 (UniProt Q01484), the log2 fold change was 0.026 (inactive). With AAMP (UniProt Q13685) the log2 fold change was -0.04 (inactive).

Each target was assayed with CCCCN(Cc1ccc(C(=O)NO)cc1)C(=O)Nc1ccccc1 [Nexturastat A] in the same assay as above.
How it was run: as §1
For ABHD17A isoform 2 (UniProt Q96GS6), the log2 fold change was 0.034 (inactive). In the case of AASDH (UniProt Q4L235), the log2 fold change is reported as 0.179 (inactive). With ARFGAP2 (UniProt Q8N6H7) the log2 fold change was -0.033 (inactive). In the case of ACTBL2 (UniProt Q562R1), the log2 fold change is reported as -0.049 (inactive). With AMD1 (UniProt P17707) the log2 fold change was -0.048 (inactive). BRD4 (UniProt O60885) was tested, and the log2 fold change was -0.451 (active). With ADPRH (UniProt P54922) the log2 fold change was 0.015 (inactive). With ANXA5 (UniProt P08758) the log2 fold change was -0.116 (inactive). With BTBD6 (UniProt Q96KE9) the log2 fold change was 0.531 (inactive). With BYSL (UniProt Q13895) the log2 fold change was 0.14 (inactive). With ALDH2 isoform 2 (UniProt P05091) the log2 fold change was -0.103 (inactive). With ARRDC1 (UniProt Q8N5I2) the log2 fold change was 0.021 (inactive). With BRIP1 (UniProt Q9BX63) the log2 fold change was 0.23 (inactive). For ADAM15 (UniProt Q13444), the log2 fold change was -0.016 (inactive). For ABCA3 (UniProt Q99758), the log2 fold change was -0.142 (inactive). In the case of AFG1L (UniProt Q8WV93), the log2 fold change is reported as -0.122 (inactive). In the case of BRD8 isoform 2 (UniProt Q9H0E9), the log2 fold change is reported as -0.023 (inactive). With ASS1 (UniProt P00966) the log2 fold change was 0.023 (inactive). APOBEC3G (UniProt Q9HC16) was tested, and the log2 fold change was 0.172 (inactive).

Reference: the supplement of paper PMC10849652
